Inconclusive results are not listed. Unmarked numbers belong to inactive results. Calls of active or inactive are those of the source. The call rests on the fitted dose curve.
On the % scale 0 is the no-effect control and ±100 the full control effect; potency means the concentration at half of the fitted maximal effect.

This assay in a line: qHTS assay for small molecule disruptors of the mitochondrial membrane potential - 1 hr assay (AID 651754). Further: nearly all actives have a fitted effect of over 35% in size. The note with it: series mostly up to 92.2 µM; ratio change, negative = depolarisation: at the top concentration. From the text:
National Center for Advancing Translational Sciences [NCATS]
NIH Chemical Genomics Center [NCGC]
National Institutes of Environmental Health Sciences [NIEHS]
National Toxicology Program [NTP]
Mitochondrial membrane potential (MMP), one of the parameters for mitochondrial function, is generated by mitochondrial electron transport chain that creates an electrochemical gradient by a series of redox reactions. This gradient drives the synthesis of ATP, a crucial molecule for various cellular processes. Measuring MMP in living cells is commonly used to assess the effect of chemicals on mitochondrial function. […] The dye accumulates in the mitochondria of healthy cells as aggregates, with red fluorescence. The mitochondrial potential collapses and the dye can no longer accumulate in the mitochondria and remains in the cytoplasm in monomers, with green fluorescence.
2,000 HepG2 cells in 5 uL/well were dispensed into black, clear-bottom 1536-well plates using a Multidrop Combi (Thermo Scientific) dispenser. The assay plates were incubated overnight at 37C to allow cells to attach to the wells, followed by the transfer of 23 nL compound or DMSO vehicle by a pin tool (Kalypsys). The plates were incubated for 1 hr at 37C and 5% CO2, followed by the addition of 5 uL of 2X Mito-MPS dye (BD Biosciences) into each well using Flying Reagent Dispenser (Aurora Discovery) and then following 30 min incubation at 37C. Fluorescence intensity (490nm excitation and 535nm emission for monomers; and 540nm excitation and 590nm emissions for aggregates) was measured using an Envision plate reader.
For orientation: In qHTS, concentration-response curves come from the screen itself.
`O=C=Nc1ccc(Cc2ccc(N=C=O)cc2)cc1`: the “ratio change, negative = depolarisation” value was -14%.

For the compound `c1ccc2c(c1)ccc1cc3c(ccc4ccccc43)cc12`, the “ratio change, negative = depolarisation” value is -9.25%.

Regarding `O=C(/C=C/c1ccc(O)c(O)c1)OC1C[C@](O)(C(=O)O)C[C@@H](O)[C@H]1O` (stereo partly specified), the Potency entry was “inactive”.

Take `CC/C(=C(\c1ccccc1)c1ccc(OCCN(C)C)cc1)c1ccc(O)cc1`: the “ratio change, negative = depolarisation” value was -17.5%.

For `CCCCCC/C(C=O)=C\c1ccccc1`, the “ratio change, negative = depolarisation” value is 4.14%.

As for `CCCCCCCC[N+](CCCCCCCC)(CCCCCCCC)CCCCCCCC`, the Potency is 3.35 µM (active).

On to `C/C=C1\C(=O)C[C@H]2[C@@H]3CCC4=CC(=O)CC[C@]4(C)[C@H]3CC[C@]12C`, for which the “ratio change, negative = depolarisation” value was -1.28%.

Turning to `CO[C@H]1/C=C/O[C@@]2(C)Oc3c(C)c(O)c4c(O)c(c5c(c4c3C2=O)NC2(CCN(CC(C)C)CC2)N=5)=NC(=O)/C(C)=C\C=C\[C@H](C)[C@H](O)[C@@H](C)[C@@H](O)[C@@H](C)[C@H](OC(C)=O)[C@@H]1C`, the “ratio change, negative = depolarisation” value was 2.87%.

For `CC(=O)Nc1ccc(C(=O)CCl)cc1`, the “ratio change, negative = depolarisation” value is -8.23%.

Consider `c1ccc2c(c1)-c1cccc3c1c-2cc1ccccc13`, for which the “ratio change, negative = depolarisation” value is -12%.

Consider `Cc1cccc(O)c1C`, for which the “ratio change, negative = depolarisation” value is 0.345%.

For `Nc1ccc2cc3ccccc3cc2c1`, the Potency is 3.76 µM (active).

Consider `C=C(C)c1ccccc1`, for which the “ratio change, negative = depolarisation” value is 0.999%.

Consider `O=C1OC(O)C(C(Cl)Cl)=C1Cl` (stereo unspecified), for which the “ratio change, negative = depolarisation” value was -14.8%.

In the case of `O=Cc1ccc(Cl)c(Cl)c1`, the “ratio change, negative = depolarisation” value is -3.35%.

As to `C=CC(=O)OCCOCCOC(=O)C=C`, the “ratio change, negative = depolarisation” value is -7.26%.

Consider `Oc1ccc2cc(SSc3ccc4cc(O)ccc4c3)ccc2c1`, for which the Potency was 66.8 µM (active).

On to `Cc1cc(O)c(C(C)(C)C)cc1Sc1cc(C(C)(C)C)c(O)cc1C`, for which the Potency was 10.6 µM (active).

For `CN1[C@H]2CC(OC(=O)[C@H](CO)c3ccccc3)C[C@H]1[C@H]1O[C@H]12` (stereo partly specified), the Potency entry was “inactive”.

Take `ClC1=C(Cl)C(Cl)(Cl)C(Cl)=C1Cl`: the “ratio change, negative = depolarisation” value is -2.51%.

As for `O=[N+]([O-])c1cc([N+](=O)[O-])c2ccc(S(=O)(=O)O)cc2c1O`, the “ratio change, negative = depolarisation” value is 3.15%.

These data come from PubChem BioAssay (NCATS).
